Results published in PubChem BioAssay (NCI).
This is part of a sample that, as a whole, favours compounds with a hit. Of some 83,000 tested, about 20% had one in any assay.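 Step 1: grow cells in 96-well plates. Step 2: add test compound at a single concentration. Step 3: incubate 48 h. Step 4: record percent growth.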 Calls of active or inactive are those of the source. How the source made its calls: active means growth percent below 10; inactive means the rest.

Assays:
Experiment in all cases: NCI-60 one-dose screen, 48 h (100 = growth as untreated, 0 = no growth, -100 = all killed)
NCI-H23 lung = settings: 10 µM unless noted
NCI-H322M lung = settings: 10 µM unless noted
HOP-62 NSCLC = settings: 10 µM unless noted
NCI-H460 lung = settings: 10 µM unless noted
HOP-92 NSCLC = settings: 10 µM unless noted
NCI-H522 lung = settings: 10 µM
A549/ATCC NSCLC = settings: 10 µM unless noted
786-0 renal = settings: 10 µM unless noted
DU-145 prostate = settings: 10 µM unless noted
K-562 leukemia = settings: 10 µM unless noted
MALME-3M melanoma = settings: 10 µM unless noted
MDA-MB-231 breast = settings: 10 µM unless noted
RXF 393 renal = settings: 10 µM unless noted
SF-268 CNS = settings: 10 µM unless noted
SF-295 CNS = settings: 10 µM unless noted
SF-539 CNS = settings: 10 µM unless noted
UACC-257 melanoma = settings: 10 µM unless noted
M14 melanoma = settings: 10 µM unless noted

Measured: growth

COc1cc2oc(-c3ccc(O)cc3)cc(=O)c2c(O)c1I
inactive: NCI-H23 lung 99.6% | NCI-H322M lung 108% | HOP-62 NSCLC 126% | NCI-H460 lung 101% | HOP-92 NSCLC 113% | NCI-H522 lung 86.2% | A549/ATCC NSCLC 96.7% | 786-0 renal 100% | DU-145 prostate 104% | K-562 leukemia 92.6% | MALME-3M melanoma 115% | MDA-MB-231 breast 99% | RXF 393 renal 138% | SF-268 CNS 105% | SF-295 CNS 97% | SF-539 CNS 100% | UACC-257 melanoma 96.6% | M14 melanoma 110%

CCCN1CCN(c2ccc3nc(-c4ccc5nc(-c6ccc(C(F)(F)F)cc6)[nH]c5c4)[nH]c3c2)CC1
inactive: HOP-92 NSCLC 63% | UACC-257 melanoma 96.5%
active: NCI-H23 lung -77.1% | NCI-H322M lung -95.7% | HOP-62 NSCLC -62.6% | NCI-H460 lung -88.5% | NCI-H522 lung -43.4% | A549/ATCC NSCLC -65.1% | 786-0 renal -90.2% | DU-145 prostate -95.3% | K-562 leukemia -51.4% | MALME-3M melanoma -64.7% | MDA-MB-231 breast -86.9% | RXF 393 renal -70.4% | SF-268 CNS -70.2% | SF-295 CNS -58.4% | SF-539 CNS -94.6% | M14 melanoma -59%

COc1ccc(/C=C/C(=O)N2CCC(O)CC2)cc1OC1CCCC1
inactive: NCI-H23 lung 103% | NCI-H322M lung 108% | HOP-62 NSCLC 95.1% | NCI-H460 lung 104% | HOP-92 NSCLC 95.7% | NCI-H522 lung 87.1% | A549/ATCC NSCLC 91.4% | 786-0 renal 104% | DU-145 prostate 110% | K-562 leukemia 102% | MALME-3M melanoma 109% | MDA-MB-231 breast 103% | RXF 393 renal 118% | SF-268 CNS 101% | SF-295 CNS 101% | SF-539 CNS 95.8% | UACC-257 melanoma 101% | M14 melanoma 107%

CN1CCN(c2ccc3nc(-c4ccc5nc(-c6ccc(C(F)(F)F)cc6)[nH]c5c4)[nH]c3c2)CC1
active: K-562 leukemia -34.2% | RXF 393 renal -14.3%
inactive: NCI-H23 lung 68.2% | NCI-H322M lung 80.1% | HOP-62 NSCLC 51.3% | NCI-H460 lung 30.9% | HOP-92 NSCLC 59.3% | NCI-H522 lung 64.1% | A549/ATCC NSCLC 89.8% | 786-0 renal 69.6% | DU-145 prostate 59.2% | MALME-3M melanoma 18% | MDA-MB-231 breast 82% | SF-268 CNS 70.8% | SF-295 CNS 50.9% | SF-539 CNS 47.2% | UACC-257 melanoma 87.2% | M14 melanoma 43.8%

COc1ccc(S(=O)(=O)c2ccc(C(N)=O)cc2)cc1NC(=O)c1[nH]c(C)c2c1CCCCC2=O
inactive: NCI-H23 lung 58.7% | NCI-H322M lung 68.5% | HOP-62 NSCLC 38.8% | NCI-H460 lung 70.3% | HOP-92 NSCLC 23.6% | NCI-H522 lung 42.7% | A549/ATCC NSCLC 87.7% | 786-0 renal 60% | DU-145 prostate 82.9% | K-562 leukemia 46.5% | MALME-3M melanoma 70.2% | MDA-MB-231 breast 28.9% | RXF 393 renal 68.6% | SF-268 CNS 74.2% | SF-295 CNS 49.9% | SF-539 CNS 48.7% | UACC-257 melanoma 63.2%

O=C(c1ccc2ncc(-c3nc(NC4CC4)ncc3F)n2c1)N1CCOCC1
active: HOP-62 NSCLC 7.33% | NCI-H460 lung 4.24% | HOP-92 NSCLC -2.24% | 786-0 renal 9.09% | RXF 393 renal -48.7% | SF-268 CNS 1.39% | SF-539 CNS -0.925%
inactive: NCI-H23 lung 42.5% | NCI-H322M lung 15.4% | NCI-H522 lung 72.6% | A549/ATCC NSCLC 13.9% | DU-145 prostate 11.3% | K-562 leukemia 73.6% | MALME-3M melanoma 71.2% | MDA-MB-231 breast 49.8% | SF-295 CNS 19.6% | UACC-257 melanoma 46.1%

CCOC(=O)c1cnn(CC(O)c2ccc(F)cc2)c1NC(=O)Nc1ccccc1F (centres undefined)
inactive: NCI-H23 lung 98.4% | NCI-H322M lung 103% | HOP-62 NSCLC 101% | NCI-H460 lung 105% | HOP-92 NSCLC 102% | NCI-H522 lung 92.2% | A549/ATCC NSCLC 103% | 786-0 renal 90.3% | DU-145 prostate 102% | K-562 leukemia 97.5% | MALME-3M melanoma 93.3% | MDA-MB-231 breast 91.2% | RXF 393 renal 108% | SF-268 CNS 99% | SF-295 CNS 91.6% | SF-539 CNS 95.1% | UACC-257 melanoma 107% | M14 melanoma 93%

O=C1/C(=C/c2ccccc2F)CNC/C1=C\c1ccccc1F
inactive: NCI-H322M lung 14.8% | HOP-92 NSCLC 16.6%
active: NCI-H23 lung -48.3% | HOP-62 NSCLC -63.6% | NCI-H460 lung -29.7% | NCI-H522 lung -61.1% | 786-0 renal -92.8% | DU-145 prostate -11.6% | K-562 leukemia 5.7% | MALME-3M melanoma -9.46% | MDA-MB-231 breast -2.14% | RXF 393 renal -86.2% | SF-268 CNS -11.4% | SF-295 CNS -17.3% | SF-539 CNS -33% | UACC-257 melanoma -46.1% | M14 melanoma -47.3%

COc1ccc(OC)c(/C=C2\Oc3cc(O)ccc3C2=O)c1
inactive: NCI-H23 lung 96.1% | NCI-H322M lung 92.6% | HOP-62 NSCLC 101% | NCI-H460 lung 91.6% | HOP-92 NSCLC 98.2% | NCI-H522 lung 77.6% | A549/ATCC NSCLC 98.8% | 786-0 renal 89.5% | DU-145 prostate 77.5% | K-562 leukemia 93.2% | MALME-3M melanoma 76% | MDA-MB-231 breast 103% | RXF 393 renal 80.5% | SF-268 CNS 87.3% | SF-295 CNS 98.6% | SF-539 CNS 95.4% | UACC-257 melanoma 103% | M14 melanoma 73.2%
